Experimental data: PubChem BioAssay (NCI)
Compounds without any hit were thinned out: in the full panel of roughly 83,000, 20% have a hit.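 The endpoint reported here, percent growth, reads 100 for growth as untreated, 0 for no net growth and -100 for all cells dead.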 The source made the active and inactive calls. Rule for the calls: active = growth percent below 10; inactive = the rest.

The compounds below were run on HL-60(TB) leukemia (assay: NCI-60 one-dose screen, 48 h (100 = growth as untreated, 0 = no growth, -100 = all killed)). Conditions: 10 µM unless noted.

SMILES | growth
COc1ccc2[nH]c(C(=O)N3CCN(C(=O)OCc4ccc5c(Cl)cc(Cl)c(O)c5n4)CC3)cc2c1 | -45% (active)
COc1ccc2[nH]cc(-c3nc(-c4cn(C)c5ccncc45)cs3)c2c1 | 82.3% (inactive)
O=C(N/N=C\c1ccc(Cl)cc1)C(=O)N/N=C\c1ccc(Cl)cc1 | 108% (inactive)
CS(=O)(=O)Nc1cc(-c2ccc3ncnc(Nc4cccc(Cl)c4F)c3c2)cnc1Cl | 80.1% (inactive)
O=C(Cn1nnc2ccccc21)N/N=C/c1c[nH]c2ccccc12 | 31.1% (inactive)
CC(C)(C)n1cc(-c2ccnc(NCCCNS(=O)(=O)c3ccccc3)c2)c(-c2cccc(O)c2)n1 | 32.8% (inactive)
CC1(C)CC[C@]2(C(=O)N3CCNCC3)CC[C@]3(C)C(=CC[C@@H]4[C@@]5(C)CCC(=O)C(C)(C)[C@@H]5CC[C@]43C)[C@@H]2C1 | 102% (inactive)
CCn1cnc2c1c(=O)[nH]c(=O)n2CC1CCC(CNS(=O)(=O)c2ccc(OC3CCOCC3)c(F)c2)CC1 (stereo unspecified) | 13.2% (inactive)
COc1cccc2c1C(=O)c1c(O)c3c(c(O)c1C2=O)C[C@@](O)(C(C)=O)C[C@@H]3OC1CC(N)C(O)C(C)O1 (stereo partly specified) | -63.3% (active)
CC(C)CC1C(=O)N2CCC[C@H]2C2(O)O[C@](NC(=O)C3C=C4c5cccc6[nH]c(Br)c(c56)C[C@H]4N(C)C3)(C(C)C)C(=O)N12 (stereo partly specified) | 1.92% (active)
O=c1oc2c(cnc3ccccc32)cc1-c1cccc(Cl)c1 | 102% (inactive)
COc1ccc(/C=C(\C#N)n2nnc3cc(F)c(F)cc32)cc1 | 13.8% (inactive)
Cn1c(/C=C(\C#N)c2cccc(C(F)(F)F)c2)nc2c(N3CCOCC3)nc(Cl)nc21 | -25.2% (active)
Cc1cccc(CN(Nc2ccccc2)c2ccccc2)n1 | 91.9% (inactive)
N=C(N)c1ccc(-c2ccc(-c3ccc4ccccc4c3)s2)s1 | -56.4% (active)
CCN(CC)CCNc1nc2ccccc2c2c(=O)c3cc(Cl)ccc3sc12 | 78.1% (inactive)
Cc1cc(C(=O)Nc2ccc3cc(CN4CCOCC4)ccc3n2)c(C)n1-c1ccccc1 | 14.5% (inactive)
COc1ccc2nc3cc(Cl)ccc3c(Nc3ccc(N(C)C)cc3)c2c1 | 90% (inactive)

SMILES | growth
O=C(Nc1sc2c(c1C(=O)O)CCCC2)c1cccc(C(F)(F)F)c1 | 92.9% (inactive)
O=[N+]([O-])c1ccc(Oc2ccccc2Cl)c([N+](=O)[O-])c1 | -1.82% (active)
O=C1c2ccccc2Cc2cccc(Cl)c21 | 39.5% (inactive)
FC(F)(F)c1ccc2nc(-c3nc(-c4ccccc4)n4ccccc34)[nH]c2c1 | 108% (inactive)
COc1cc(/C=C/C(=O)c2ccc(F)cc2)ccc1OCCCCOc1cc2c(cc1OC)C(=O)N1CCCC1C=N2 (stereo unspecified) | -32.6% (active)
Cc1cc2ccccc2c(O)c1C#N | 89.6% (inactive)
COc1ccc(C(=O)c2sc3nc(-c4ccccc4OC)ccc3c2N)cc1OC | 13.9% (inactive)
Nc1nc2c(c3cnccc13)C(c1cccc(Cl)c1)Cc1cnccc1-2 (stereo unspecified) | 4.89% (active)
C[C@]12CC[C@@H]3c4ccc(O)c([N+](=O)[O-])c4CC[C@H]3[C@@H]1CC[C@@H]2NS(=O)(=O)c1ccc(C(F)(F)F)cc1 | -11.6% (active)
CCOC(=O)c1sc2nc(-c3cc(OC)c(OC)c(OC)c3)nc(N3CCOCC3)c2c1C | 24.7% (inactive)
Cc1c2ncccc2nc2[nH]c3ccc(OCCN(C)C)cc3c12 | 15.9% (inactive)
CCOC(=O)/C(C#N)=C(\C)CCc1ccccc1 | 239% (inactive)
CC(=O)O[C@H]1C[C@@]2(C)[C@@H](C[C@@H](O)[C@H]3[C@@]4(C)CC[C@H](N5CCCC5)[C@@H](C)[C@@H]4CC[C@@]32C)/C1=C(\CCC=C(C)C)C(=O)O | -74.3% (active)
O=[N+]([O-])c1ccc(-c2ncc(-c3ccc(O)cc3O)[nH]2)cc1 | 145% (inactive)
CC1SC(c2ccc(OCc3ccccc3)cc2)N(NC(=O)C(O)(c2ccccc2)c2ccccc2)C1=O (stereo unspecified) | 14.5% (inactive)
CCn1c(=O)c(C(=O)NCCCO)c(O)c2ccccc21 | 90.5% (inactive)
CON1CCC[C@]2(C)[C@H]3CC[C@@H]4[C@H]5[C@@H](O)C(C)(C)CC[C@]5(CO)CC[C@@]4(C)[C@]3(C)CC[C@H]2C1(C)C | 91.5% (inactive)
CC(=O)OC1CC2C3CCC4C[C@@H](NC(=O)C=C(C)C)CC[C@]4(C)C3CC[C@]2(C)[C@H]1C(C)N(C)C (stereo partly specified) | -49.6% (active)
